Screens from PubChem.
MARV entry inh – qHTS for inhibitors of binding or entry into cells for Marburg Virus; Marburg virus pseudotyped entry inhibition, cell reporter; Potency, µM (top dose mostly 37.8 µM), most hits filed as inhibitors; 300,000 tested, 1.8% active; calls by dose curve; tested in HEK293 cells
FMDV inh – High Throughput Screening for Foot and Mouth Disease Virus Antivirals; FMDV antiviral cell-based qHTS; Potency, µM (top dose mostly 57.9 µM), actives largely listed as inhibitors; 410,000 tested, 1.2% active; calls by dose curve; tested in HEK293T cells; further: read-out not given here; nearly all actives have a fitted effect of over 45% in size
Shiga toxin inh – A qHTS for Small Molecule Inhibitors of Shiga Toxin; 290,000 tested, 9.2% active; AID 2315, 2010; Vero cells, Shiga toxin protein synthesis inhibition reporter; inhibition, % at 38.7 µM; in the data active means inhibition mostly above about 28%, no sharp cut-off; inactive means mostly below about 43%
LASV entry inh – qHTS for Inhibitors of binding or entry into cells for Lassa Virus; Lassa virus pseudotype entry inhibition, cell reporter; Potency, µM (titrated, usually from 37.9 µM), actives largely listed as inhibitors; 300,000 tested, 1.2% active; AID 540256, 2011; calls by dose curve; tested in HEK293 cells; further: nearly all actives have a fitted effect of over 50% in size
Cycloheximide cs – Cycloheximide Counterscreen for Small Molecule Inhibitors of Shiga Toxin. 300,000 tested, 12% active. AID 2314, 2010. max response, %. cell reporter, cycloheximide protein synthesis inhibition counterscreen; in the data active means max response mostly above about 13%, no sharp cut-off; inactive means mostly below about 14%; further: read at 38.3 µM for the half of the compounds with a filed dose
HCV inhibitor – qHTS Assay for Inhibitors of Hepatitis C Virus (HCV). Huh7.5.1 HCVcc-Cre infection, luciferase reporter, 44 h. Potency, µM (series often up to 41.8 µM), most hits filed as inhibitors. 340,000 tested, 3.4% active. AID 651820, 2012; active means well fitted inhibition curve with a large enough effect; inconclusive means small, poorly fitted or top-dose-only effect, or another doubt; inactive means no such curve, though single readings can be large or run the other way
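Infectious HCVcc-Cre (~0.5 moi) was added to cells just after compound, with cells seeded 4 h earlier at 1,000 per well. Luciferase activity after 44 h culture reported infection; substrate was incubated 15 min at room temperature before reading.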
Of the large screens only hits and unclear results are named; the others gave an inactive call. A selection: hits, their analogues and other compounds. The true share with any hit is near 13%.

CCN(CC)c1cc(C)c2ccccc2n1	none
CC1=NN(c2ccccc2)C(=O)/C1=C/c1c(O)n(-c2ccc(F)c(Cl)c2)[nH]c1=O	MARV entry inh inconclusive, Cycloheximide cs 17.4
COc1ccccc1CC(NC(C)=O)C(=O)NC1CCN(S(=O)(=O)c2ccc(NC(C)=O)cc2)CC1 (centres undefined)	none
Cc1ccc(NC(=O)CSCC(=O)Nc2cccc(S(=O)(=O)N3CCCCCC3)c2)cc1	HCV inhibitor 13µM (no result: MARV entry inh, Shiga toxin inh, LASV entry inh, Cycloheximide cs)
COc1ccc(/C=C/C(=O)NCCSCc2ccco2)cc1	Cycloheximide cs 17
Cc1csc(NC(=O)CSc2nc3sc(C)c(C)c3c(=O)[nH]2)n1	none
COC(=O)N/N=C/c1ccc(OC(=O)/C=C/c2ccco2)cc1	none
CNCC/C=C\c1cccnc1	none (no result: MARV entry inh, Shiga toxin inh, LASV entry inh, Cycloheximide cs, HCV inhibitor)
CC1(C)Cc2c(sc3nc(-c4ccccc4)oc(=O)c23)CO1	none
CC1S/C(=N/N=C/c2ccco2)N(Cc2ccc(F)cc2)C1=O (centres undefined)	Shiga toxin inh 57, Cycloheximide cs 30 (no result: MARV entry inh, LASV entry inh)
CCCCCCCc1ccc(-c2ccc(O)cc2)nc1	Shiga toxin inh 81, Cycloheximide cs 31
O=[N+]([O-])c1ccc(C2CCCC/C2=N/OCc2ccccc2F)c([N+](=O)[O-])c1 (centres undefined)	HCV inhibitor inconclusive
COc1cc(C(Nc2ccccn2)c2ccc3ccc(C)nc3c2O)cc(OC)c1O (centres undefined)	MARV entry inh inconclusive, FMDV inh 35.5µM, LASV entry inh inconclusive
Cc1cccc(C(=O)N2[C@@H](C(C)C)COc3cc(Br)ccc3S2(=O)=O)c1	LASV entry inh inconclusive (no result: MARV entry inh, Shiga toxin inh, Cycloheximide cs)
COC(=O)c1ccc(NC(=O)c2ccc3nccnc3c2)cc1	HCV inhibitor inconclusive
O=c1[nH]c(CCl)nc2cc(-c3ccc(F)cc3)sc12	MARV entry inh inconclusive, LASV entry inh inconclusive, HCV inhibitor inconclusive
Cc1nc(NC(=O)CSc2ccccc2N)sc1C	MARV entry inh inconclusive, LASV entry inh inconclusive, Cycloheximide cs 25.1, HCV inhibitor inconclusive (no result: FMDV inh)
c1ccc(-c2noc(CN3CCN(C(c4ccccc4)c4ccccc4)CC3)n2)cc1	MARV entry inh inconclusive (no result: FMDV inh)
O=C1C(=O)c2c(C(=O)c3ccccc3)coc2-c2ccccc21	MARV entry inh inconclusive, LASV entry inh inconclusive, HCV inhibitor 11µM
CC(=O)Nc1ccc2c(c1)OCO2	none
O=C(Nc1ccc(-n2cc(Cl)cn2)cc1)c1ccncc1	none (no result: MARV entry inh, LASV entry inh)
Cc1ccc(C(=O)NCc2ccccn2)c(Cl)c1	Shiga toxin inh 63, LASV entry inh inconclusive, Cycloheximide cs 31
CCN1CCN(c2ccc([N+](=O)[O-])c(Sc3nc4ccccc4[nH]3)c2)CC1	MARV entry inh inconclusive, HCV inhibitor 22.4µM
CN(Cc1cccs1)C(=O)C1CC(=O)N(Cc2ccccc2)C1 (centres undefined)	none (no result: Shiga toxin inh, Cycloheximide cs)
CCN(CC(=O)Nc1ccc2c(c1)CCC2)Cc1nc2ccccc2c(=O)[nH]1	MARV entry inh inconclusive, Shiga toxin inh 54.6, LASV entry inh inconclusive, HCV inhibitor inconclusive
Cc1ccc(C2(c3ccc(C)cc3)CC2C(=O)NCc2cccnc2)cc1 (centres undefined)	HCV inhibitor inconclusive
Cn1nnc2c[n+](CC(=O)c3ccc(Cl)cc3)cc(Br)c21	MARV entry inh inconclusive, FMDV inh inconclusive, LASV entry inh inconclusive, HCV inhibitor inconclusive
O=C(Cc1cc(=O)oc2cc(O)ccc12)NN=Cc1ccc(N(CCCl)CCCl)cc1	MARV entry inh 4.5µM, LASV entry inh inconclusive (no result: Shiga toxin inh, Cycloheximide cs)
Cn1c(SCc2c(Cl)cccc2Cl)nc(C(F)(F)F)cc1=O	MARV entry inh inconclusive
Cc1cc(F)ccc1NC(=O)Nc1ccc2c(c1)OCO2	Cycloheximide cs 12 (no result: MARV entry inh, LASV entry inh)
O=C(COc1ccccc1[N+](=O)[O-])N1CCC(Cc2ccccc2)CC1	none
CC1=CC(=O)C(C(C)C)=C/C1=C(\c1cc(C(C)C)c(OP(=O)(O)O)cc1C)c1ccccc1C(=O)O	MARV entry inh inconclusive, LASV entry inh inconclusive, HCV inhibitor inconclusive
c1ccc2c(c1)oc1c(Nc3ccc4c(c3)OCCO4)ncnc12	MARV entry inh inconclusive, Shiga toxin inh 68.9, LASV entry inh inconclusive, Cycloheximide cs 53.8, HCV inhibitor inconclusive
CNCC(O)c1ccc(OC(=O)C(C)(C)C)c(OC(=O)C(C)(C)C)c1 (centres undefined)	HCV inhibitor inconclusive (no result: MARV entry inh, Shiga toxin inh, LASV entry inh, Cycloheximide cs)
CCOc1ccccc1Nc1nnc(SCC(=O)N2CCCC2)s1	HCV inhibitor 25µM
FC(F)(F)c1cccc(NC(=S)NC2CCCC2)c1	MARV entry inh inconclusive
CC(=O)OCCNc1cc(SCc2ccco2)c2nonc2c1[N+](=O)[O-]	MARV entry inh inconclusive, FMDV inh 32µM, HCV inhibitor inconclusive
C=CCN(c1ccccc1)S(=O)(=O)c1cccc(C(=O)Nc2cccc(C)n2)c1	MARV entry inh inconclusive, FMDV inh inconclusive, LASV entry inh inconclusive, HCV inhibitor 14µM (no result: Shiga toxin inh, Cycloheximide cs)
Cc1ccc(C(=O)OCC(=O)c2c[nH]c3ccccc23)cc1S(=O)(=O)N1CCCCC1	MARV entry inh inconclusive, LASV entry inh inconclusive, HCV inhibitor 32µM
CCc1ccc(CNC(=O)c2cc3ccccn3n2)cc1	LASV entry inh inconclusive (no result: MARV entry inh, Shiga toxin inh, Cycloheximide cs, HCV inhibitor)
CC1CCC(NC(=O)C2CCN(c3c4c(nc5ncnn35)CCC4)CC2)CC1 (centres undefined)	Shiga toxin inh 49, Cycloheximide cs 20, HCV inhibitor inconclusive
CCC(C)N1CCN(C(=O)c2cc(OC)cc(OC)c2)CC1 (centres undefined)	none (no result: MARV entry inh, LASV entry inh)
O=C(Nc1c2ccccc2nc2ccccc12)C(Cl)(Cl)Cl	FMDV inh inconclusive, HCV inhibitor inconclusive
Cc1ccc(C(=O)Nc2cccc(C(=O)O)c2)cc1S(=O)(=O)N1CCCCC1	MARV entry inh inconclusive, Shiga toxin inh 131.8, LASV entry inh inconclusive, Cycloheximide cs 86.7
O=C(Cn1cnc2c(nnn2Cc2ccccc2F)c1=O)OCc1ccccc1	MARV entry inh inconclusive
CCOC(=O)c1c(C)[nH]c(C(=O)OCC(=O)NCc2ccc(C)cc2)c1C	none (no result: MARV entry inh, Shiga toxin inh, LASV entry inh, Cycloheximide cs)
CC(C)(C)c1ccc(OCCOCCn2cnc3ccccc3c2=O)cc1	Cycloheximide cs 35.5, HCV inhibitor inconclusive
CC1CCCCC1NC(=O)CCCCCn1c(=S)[nH]c2ccsc2c1=O (centres undefined)	none (no result: MARV entry inh, LASV entry inh)
CCS(=O)(=O)c1ncc(Cl)c(C(=O)N(Cc2ccccc2)c2ccc(OC)cc2)n1	MARV entry inh inconclusive, FMDV inh 11.2µM, LASV entry inh inconclusive (no result: Shiga toxin inh, Cycloheximide cs, HCV inhibitor)
Cc1ccc(S(=O)(=O)N2CCCCC2)cc1C(=O)NCc1ccncc1	none
NC[C@@]12CCCC1C1CCC2C1 (some centres undefined)	none (no result: FMDV inh, LASV entry inh, HCV inhibitor)
Cc1ccc(C(=O)/C=C/c2c[nH]c3ccccc23)cc1	Shiga toxin inh 148, Cycloheximide cs 52, HCV inhibitor inconclusive (no result: FMDV inh)
COc1ccc(C=C2c3ccccc3C(=O)c3ccccc32)c(OC)c1	none (no result: MARV entry inh, FMDV inh, LASV entry inh, HCV inhibitor)
Cc1ccc(Nc2nnc(SCC(=O)Nc3cccc(S(=O)(=O)N4CCCCC4)c3)s2)cc1	MARV entry inh inconclusive, LASV entry inh inconclusive, Cycloheximide cs 53, HCV inhibitor inconclusive
Cc1cccc(/C=N\NC(=O)c2ccc(Cl)cc2)c1O	MARV entry inh 5.6µM, Shiga toxin inh 82, LASV entry inh 11µM, Cycloheximide cs 62, HCV inhibitor inconclusive
Cc1c(Cc2ccccc2)c(NCCCO)n2c(nc3ccccc32)c1C#N	FMDV inh inconclusive, HCV inhibitor inconclusive (no result: MARV entry inh, LASV entry inh)
Cc1ccc2c(-c3ccnc(Nc4ccccc4)n3)c(-c3ccc(F)cc3)nn2n1	LASV entry inh 25µM (no result: MARV entry inh, FMDV inh, Shiga toxin inh, Cycloheximide cs, HCV inhibitor)
